The source of these data is PubChem BioAssay.

Values without a mark were called inactive. For some of these results: Entries with a potency or affinity are not part of this list. Activity calls are given as the source filed them. Unless noted, the rule behind the calls is not given here.

Test [1] is described as follows: antimalarial activity against Dd2 strain (AID 2302;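 active = growth inhibition above 50% at the single 2 µM test dose, taken to imply half-maximal potency below 2 µM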;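 note: 0% = DMSO untreated growth and 100% = chloroquine plus artemisinin killed control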). The conditions noted are these: P. falciparum Dd2 in RBCs, LDH growth readout, 72 h; at 2 µM; stronger effect = higher value.
Test [2] in a line: HepG2 cytotoxicity, primary screen, cytotoxicity control for P. falciparum antimalarial project, cell-based, ATP luminescence (AID 2303;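 active = inhibition above 50%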;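 note: 0% = DMSO wells and 100% = digitonin-killed cells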). As to conditions: HepG2 viability, 24-48 h, at 10 µM, stronger effect = higher value.
For test [3], the target named is L-lactate dehydrogenase (Plasmodium falciparum (isolate CDC / Honduras)) (UniProt Q27743). The test can be described thus: PfLDH activity inhibition – cell lysate, 3D7 strain, counter-screen for P. falciparum growth inhibition project (AID 2304).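 Note: 0% = vehicle and 100% = reference inhibitor.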 The conditions noted are these: P. falciparum 3D7 crude extract, LDH APAD/NBT absorbance; at 2 µM; stronger effect = higher value. (In general: Counterscreens check selectivity or assay interference.)
Sequence of L-lactate dehydrogenase (Plasmodium falciparum (isolate CDC / Honduras)) (Q27743 whole entry, looked up): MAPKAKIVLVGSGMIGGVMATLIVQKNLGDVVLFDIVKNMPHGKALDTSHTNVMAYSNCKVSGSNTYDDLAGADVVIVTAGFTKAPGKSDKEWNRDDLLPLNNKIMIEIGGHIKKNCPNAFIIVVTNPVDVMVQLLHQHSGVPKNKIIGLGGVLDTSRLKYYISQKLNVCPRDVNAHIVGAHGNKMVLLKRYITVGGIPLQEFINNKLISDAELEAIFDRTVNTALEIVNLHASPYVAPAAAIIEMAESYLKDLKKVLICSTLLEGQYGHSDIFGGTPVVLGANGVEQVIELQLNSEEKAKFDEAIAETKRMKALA

A short description of test [4]: inhibition of 3D7 malaria parasite growth – strain 3D7 (AID 2306).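 Note: 0% = DMSO wells and 100% = chloroquine plus artemisinin control wells.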 The conditions noted are these: P. falciparum 3D7 erythrocytic growth, LDH absorbance, 72 h; at 2 µM; stronger effect = higher value.
Test [5] concerns the target Calcium-dependent protein kinase 1 (Plasmodium falciparum (isolate 3D7)) (UniProt P62344). The test can be described thus: PfCDPK1 kinase inhibitors, biochemical, TCAMS library (AID 1159585; cut-off not given, nearly all actives have IC50 up to about 0.98 µM;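 note: inhibitors leave more ATP so luminescence rises with inhibition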). As to conditions: recombinant PfCDPK1, Kinase-Glo ATP depletion luminescence. Background: Kinase-Glo measures the ATP left after a reaction by luminescence.
Test [6] deals with Plasmodium falciparum protein kinase 6 (PK6, PF3D7_1337100) (UniProt Q8IDW1). The test can be described thus: PfPK6 kinase inhibitors, biochemical, TCAMS library (AID 1159586). The conditions noted are these: recombinant PfPK6, Kinase-Glo ATP depletion luminescence.
Sequence of Plasmodium falciparum protein kinase 6 (PK6, PF3D7_1337100) (Q8IDW1 1-305): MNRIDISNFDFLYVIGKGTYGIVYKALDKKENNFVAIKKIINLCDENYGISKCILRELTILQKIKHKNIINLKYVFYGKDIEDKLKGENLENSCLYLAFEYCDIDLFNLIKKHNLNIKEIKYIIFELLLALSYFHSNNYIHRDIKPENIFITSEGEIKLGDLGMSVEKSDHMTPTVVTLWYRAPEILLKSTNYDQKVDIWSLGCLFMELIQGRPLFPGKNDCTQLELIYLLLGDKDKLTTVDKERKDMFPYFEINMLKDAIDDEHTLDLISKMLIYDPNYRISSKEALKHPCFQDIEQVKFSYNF
Test [7] deals with Protein kinase 7 (PK7), Plasmodium falciparum 3D7 (PF3D7_0213400) (UniProt Q7YTF7). The test can be described thus: inhibition of Plasmodium PK7 catalytic activity – biochemical, TCAMS antimalarial set, Kinase-Glo luminescence (AID 1159587). As to conditions: recombinant PfPK7, Kinase-Glo ATP depletion luminescence.
Sequence of Protein kinase 7 (PK7), Plasmodium falciparum 3D7 (PF3D7_0213400) (Q7YTF7 1-343): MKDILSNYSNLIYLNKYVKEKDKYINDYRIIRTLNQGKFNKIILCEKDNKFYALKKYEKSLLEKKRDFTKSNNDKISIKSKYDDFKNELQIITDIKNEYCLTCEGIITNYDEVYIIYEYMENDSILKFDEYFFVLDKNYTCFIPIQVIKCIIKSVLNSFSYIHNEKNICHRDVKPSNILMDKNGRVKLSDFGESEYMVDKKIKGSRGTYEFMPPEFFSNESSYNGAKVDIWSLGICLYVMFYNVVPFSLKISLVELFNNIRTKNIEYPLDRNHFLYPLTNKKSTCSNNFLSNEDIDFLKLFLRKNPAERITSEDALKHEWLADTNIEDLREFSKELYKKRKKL
The target of test [8] is Calcium-dependent protein kinase 4 (Plasmodium falciparum (isolate 3D7)) (UniProt Q8IBS5). Briefly: PfCDPK4 kinase inhibitors, biochemical, TCAMS library (AID 1159588; cut-off not given, nearly all actives have IC50 up to about 0.91 µM). The conditions noted are these: recombinant PfCDPK4, Kinase-Glo ATP depletion luminescence.
Sequence of Calcium-dependent protein kinase 4 (Plasmodium falciparum (isolate 3D7)) (Q8IBS5 whole entry, looked up): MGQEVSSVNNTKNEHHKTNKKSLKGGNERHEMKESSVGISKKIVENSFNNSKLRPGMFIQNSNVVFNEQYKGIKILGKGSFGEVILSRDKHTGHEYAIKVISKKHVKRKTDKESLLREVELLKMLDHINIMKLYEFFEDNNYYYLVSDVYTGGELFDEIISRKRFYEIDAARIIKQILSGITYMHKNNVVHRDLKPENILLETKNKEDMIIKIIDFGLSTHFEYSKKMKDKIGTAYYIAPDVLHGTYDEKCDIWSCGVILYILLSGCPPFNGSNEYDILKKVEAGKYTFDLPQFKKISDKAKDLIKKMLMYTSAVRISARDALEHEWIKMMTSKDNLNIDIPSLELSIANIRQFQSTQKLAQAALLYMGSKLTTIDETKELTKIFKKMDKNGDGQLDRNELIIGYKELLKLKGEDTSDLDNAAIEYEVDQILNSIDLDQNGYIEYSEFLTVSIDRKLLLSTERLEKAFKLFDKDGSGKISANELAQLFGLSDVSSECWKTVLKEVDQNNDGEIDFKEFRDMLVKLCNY

Sequence of Calcium-dependent protein kinase 1 (Plasmodium falciparum (isolate 3D7)) (P62344 whole entry, looked up): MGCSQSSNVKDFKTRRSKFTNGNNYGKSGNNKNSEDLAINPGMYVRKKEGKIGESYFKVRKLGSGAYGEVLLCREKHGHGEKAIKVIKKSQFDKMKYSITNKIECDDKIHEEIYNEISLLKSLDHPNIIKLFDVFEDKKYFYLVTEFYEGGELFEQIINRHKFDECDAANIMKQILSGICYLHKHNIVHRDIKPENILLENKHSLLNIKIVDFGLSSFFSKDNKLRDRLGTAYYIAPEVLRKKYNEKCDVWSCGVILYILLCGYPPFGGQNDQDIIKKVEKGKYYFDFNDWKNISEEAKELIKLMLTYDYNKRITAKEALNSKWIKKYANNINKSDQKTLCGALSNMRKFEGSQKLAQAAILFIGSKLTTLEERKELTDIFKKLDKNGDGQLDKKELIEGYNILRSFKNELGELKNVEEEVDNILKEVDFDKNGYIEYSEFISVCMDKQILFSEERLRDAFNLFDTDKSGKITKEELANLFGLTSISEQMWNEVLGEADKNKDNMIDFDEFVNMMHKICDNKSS

One may read the inhibition as the change of the read-out against control, counted positive when it falls. Take `COc1ccc(C2CCN(CCCNC(=O)c3ccc(NC(=O)c4ccc(Cl)cc4)cc3)CC2)c(OC)c1`: the growth inhibition was 58% (active) in test [1] and 99% (active) in test [4]. Also, the inhibition was 26% in test [2] and 3% in test [3]. Further, the outcome in test [5], in test [6], in test [7] and in test [8] was inactive.

Regarding `Cc1nc(N)nc(N)c1CCCOc1ccccc1Br`, the growth inhibition in test [1] was 5%; in test [4], 97% (active). Further, the inhibition is 53% (active) in test [2] and 5% in test [3]. Besides, the result in test [5], in test [6], in test [7] and in test [8] was inactive.

Consider `CCCCCCCN(CCCCCCC)CCNc1cc(C)nc2ccccc12`, for which the figures for the growth inhibition in test [1] and in test [4] were 31% and 89% (active), respectively. The inhibition in test [2] was 39%; in test [3], -2%. Moreover, the outcome in test [5], in test [6], in test [7] and in test [8] was inactive.

With `COc1cc2c(=O)c(Cc3ccc(Cl)cc3)c(C)[nH]c2cc1F`, the growth inhibition in test [1] is 28%; in test [4] it was 85% (active). For the same compound, the values for the inhibition in test [2] and in test [3] were 13% and 1%, respectively. Further, the outcome in test [5], in test [6], in test [7] and in test [8] was inactive.

For `COc1cc(C(F)(F)F)nc2c(CNCCCNc3cc(=O)c4ccccc4[nH]3)scc12`, the growth inhibition is 16% in test [1] and 92% (active) in test [4]. Besides, the values for the inhibition in test [2] and in test [3] were -7% and -2%, respectively. The result in test [5], in test [6], in test [7] and in test [8] was inactive.

Consider `CC(C)C[C@H](NC(=O)c1ccc(OCCN2CCOCC2)cc1)C(=O)N[C@H](/C=N/NC(=O)c1ccccc1)CCc1ccccc1`, for which the growth inhibition was 90% (active) in test [1] and 98% (active) in test [4]. The inhibition in test [2] is 17%; in test [3], -3%. Also, the result in test [5], in test [6], in test [7] and in test [8] was inactive.

On to `O=C(Cc1ccccc1)NC(Nc1ccc([N+](=O)[O-])cc1)C(Cl)(Cl)Cl` (stereo not given), for which the values for the growth inhibition in test [1] and in test [4] were 100% (active) and 99% (active), respectively. Further, the inhibition in test [2] was 21%; in test [3], 1%. Besides, the result in test [5], in test [6], in test [7] and in test [8] was inactive.

As for `O=C(/C=C/c1ccc(Cl)c(Cl)c1)NCCCCCN1CCC(CCNC(=O)/C=C/c2ccc(Cl)c(Cl)c2)CC1`, the results for the growth inhibition in test [1] and in test [4] were 56% (active) and 101% (active), respectively. For the same compound, the inhibition in test [2] is 68% (active); in test [3], -5%. In addition, the outcome in test [5], in test [6], in test [7] and in test [8] was inactive.

`NC1=NC(=O)C(=Cc2cn(-c3ccccc3)nc2-c2cccc(S(=O)(=O)N3CCCC3)c2)S1`: the growth inhibition in test [1] is 68% (active); in test [4], 85% (active). The inhibition in test [2] was -4%; in test [3] it was 3%. The result in test [5], in test [6], in test [7] and in test [8] was inactive.

For the compound `Cc1cccc(C(=O)Nc2ccnc(N3CCC(N(C)Cc4ccccc4)CC3)c2)c1`, the growth inhibition in test [1] is 2%; in test [4], 93% (active). Moreover, the inhibition in test [2] is 12%; in test [3] it was -1%. The result in test [5], in test [6], in test [7] and in test [8] was inactive.

In the case of `COc1cc(CCOc2c(C)nc(N)nc2N)cc(OC)c1OC`, the growth inhibition in test [1] was -3%; in test [4], 93% (active). Moreover, the inhibition is 59% (active) in test [2] and 4% in test [3]. For the same compound, the result in test [5], in test [6], in test [7] and in test [8] was inactive.

On to `COc1cc(Nc2nccc(N3CCC(NC(=O)C4COc5ccccc5O4)C3)n2)cc(OC)c1OC` (stereo not given), for which the growth inhibition is 58% (active) in test [1] and 90% (active) in test [4]. Moreover, the inhibition in test [2] and in test [3] was 5% in each case. The outcome in test [5], in test [6], in test [7] and in test [8] was inactive.

Take `COc1cc(Nc2ccc3cc(S(=O)(=O)N4CCCCC4C)ccc3n2)cc(OC)c1OC` (stereo not given): the growth inhibition in test [1] was 78% (active); in test [4], 88% (active). Also, the figures for the inhibition in test [2] and in test [3] were -5% and -1%, respectively. Moreover, the outcome in test [5], in test [6], in test [7] and in test [8] was inactive.

Take `CC(C)[C@H]1CC[C@H](C)C[C@@H]1OC(=O)N[C@@H](Cc1ccc(O)cc1)C(=O)NC1CCN(Cc2ccc(OCCCN(C)C)cc2)C1` (stereo not given in full): the growth inhibition in test [1] was 64% (active); in test [4], 99% (active). The inhibition is 27% in test [2] and 4% in test [3]. For the same compound, the result in test [5], in test [6], in test [7] and in test [8] was inactive.

Consider `Cc1nc2nc(N)nc(N)c2c(C)c1Cc1ccccc1Cl`, for which the growth inhibition is -2% in test [1] and 93% (active) in test [4]. Further, the inhibition was 63% (active) in test [2] and -3% in test [3]. Further, the result in test [5], in test [6], in test [7] and in test [8] was inactive.

For the compound `COc1ccc2c(NCCc3ccccc3)cc(-c3ccccc3)nc2c1`, the figures for the growth inhibition in test [1] and in test [4] were 1% and 98% (active), respectively. For the same compound, the inhibition in test [2] was 13%; in test [3], 2%. Moreover, the outcome in test [5], in test [6], in test [7] and in test [8] was inactive.

As for `COc1ccc2ccccc2c1C=NNc1cc(C)nc2cc(C(F)(F)F)ccc12`, the growth inhibition was 4% in test [1] and 92% (active) in test [4]. For the same compound, the results for the inhibition in test [2] and in test [3] were 1% and 0%, respectively. Moreover, the outcome in test [5], in test [6], in test [7] and in test [8] was inactive.

`C=CCNC(=O)CCCN=C(N)N`: the values for the growth inhibition in test [1] and in test [4] were 12% and 98% (active), respectively. Also, the results for the inhibition in test [2] and in test [3] were -9% and -1%, respectively. Besides, the result in test [5], in test [6], in test [7] and in test [8] was inactive.

Regarding `CC1(C)C[C@@H]2C[C@@](C)(CN2C(=O)c2cc(C(C)(C)C)nn2Cc2ccccc2)C1`, the growth inhibition in test [1] was 77% (active); in test [4], 86% (active). Moreover, the inhibition is -3% in test [2] and 0% in test [3]. Moreover, the outcome in test [5], in test [6], in test [7] and in test [8] was inactive.

As for `O=C(Nc1cccc(Cl)c1Cl)N[C@H]1CCN(CCCCCNC(=O)[C@@H]2C[C@H]2c2ccc(Cl)c(Cl)c2)C1`, the growth inhibition was -7% in test [1] and 87% (active) in test [4]. For the same compound, the values for the inhibition in test [2] and in test [3] were 40% and -2%, respectively. For the same compound, the result in test [5], in test [6], in test [7] and in test [8] was inactive.
